In all, about 76,000 compounds went through this assay and about 1,900 (2.5%) were called active. Where a call stands in place of a potency, no number is given. Another 5% or so got no clear call; they are omitted. Calls come from the whole dose curve; as a rule, active = well fitted inhibition curve with a large enough effect; inconclusive = small, poorly fitted or top-dose-only effect; inactive = flat fitted curve, though single readings scatter. Many of the other results were omitted from the sample, so actives are more common in it than they were.
Biological target: Luciferin 4-monooxygenase (Photinus pyralis) (UniProt P08659)
Sequence (P08659 whole entry, looked up): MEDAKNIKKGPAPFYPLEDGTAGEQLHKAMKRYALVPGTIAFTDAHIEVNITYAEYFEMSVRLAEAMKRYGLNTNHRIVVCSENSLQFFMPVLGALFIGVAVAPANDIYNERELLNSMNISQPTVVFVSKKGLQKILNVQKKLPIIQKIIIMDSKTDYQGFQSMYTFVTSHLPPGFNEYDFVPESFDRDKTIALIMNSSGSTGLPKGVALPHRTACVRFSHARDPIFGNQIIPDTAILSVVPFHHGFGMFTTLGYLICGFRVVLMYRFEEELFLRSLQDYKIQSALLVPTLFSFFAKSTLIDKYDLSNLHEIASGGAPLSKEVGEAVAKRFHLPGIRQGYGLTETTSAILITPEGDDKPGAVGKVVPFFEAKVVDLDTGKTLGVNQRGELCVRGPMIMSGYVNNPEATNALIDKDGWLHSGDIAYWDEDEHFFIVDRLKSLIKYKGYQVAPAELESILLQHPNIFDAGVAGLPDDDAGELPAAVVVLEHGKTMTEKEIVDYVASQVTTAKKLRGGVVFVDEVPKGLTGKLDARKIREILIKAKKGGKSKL
Test: Firefly luciferase inhibition profiling of diverse chemical library using quantitative high-throughput screening; note: nearly all actives have a fitted effect of over 65% in size
Details: purified P. pyralis luciferase, luminescence, biochemical; series mostly up to 115 µM
How it was run: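 Cell-free enzyme assay, 10nM P. pyralis luciferase, luciferin and ATP each at 10uM. Inhibition profiled over a 6-point titration, read as luminescence.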
Potency is the fitted concentration of half-maximal effect.

SMILES	Potency
CSCCNC(=O)c1coc(CN2CCN(C/C=C/c3ccccc3)CC2)n1	inactive
CCN1c2cc(C(=O)Nc3ccccc3)ccc2C(=O)N2CCCC21 (stereo unspecified)	inactive
N#Cc1ccc(O[C@@H]2COCC[C@H]2NC(=O)CCCn2cccn2)cc1	inactive
Cc1ccccc1CNC(=O)c1ccc2c(c1)N(C)C1CCCCN1C2=O (stereo unspecified)	inactive
CCCc1noc(-c2cn(C3CCN(C(=O)c4ccc(C)s4)CC3)nn2)n1	inactive
CC(=O)Nc1ccc(CN2CCCC3(CC(c4cccc(C(F)(F)F)c4)=NO3)C2)cc1 (stereo unspecified)	inactive
COc1ccccc1C1CCN(Cc2cn(-c3ccccc3)nn2)CC1	inactive
COCc1nncn1C1CCN(C(=O)c2ccccc2F)CC1	inactive
COc1ccc(-c2noc([C@@H]3CCCN3C(=O)CCCc3ccccc3)n2)cc1OC	inactive
COc1ccc(CNC(=O)c2ccc3c(c2)N(C)C2CCCCN2C3=O)c(OC)c1 (stereo unspecified)	inactive
Cc1ncoc1C(=O)N1CCCn2ccnc2C1c1ccccc1 (stereo unspecified)	inactive
O=C(c1ccccc1C1CCNC1)N1CCC(Nc2ncccn2)CC1 (stereo unspecified)	inactive
CCn1cnnc1CC1CCN(C(=O)c2cc(-c3ccc(F)cc3)nc3ccccc23)CC1	14.1 µM (active)
CC(C)C(=O)N1CCCC(c2nc(-c3ccccc3)no2)CCNC(=O)CC1 (stereo unspecified)	inactive
CC(=O)N1CCc2sc(C(=O)NCc3ccc(F)cc3Cl)cc2C1	inactive
CCN1c2cc(C(=O)Nc3ccc(F)c(C)c3)ccc2C(=O)N2CCCCC21 (stereo unspecified)	inactive
Cn1cnnc1CC1CCN(c2nnnn2-c2ccccc2)CC1	inactive
CCOC(=O)C1CCN(C(=O)c2cccc3c2CCN3C(=O)Nc2ccccc2)CC1	5.62 µM (active)
O=C(Cc1cccc(Cl)c1)N1CCC([C@@H]2CNC[C@H]2CO)CC1	inactive
O=C(NCc1cccs1)c1ccc2c(c1)OCCN(c1ccccc1)C2	inactive
COc1ncccc1-c1cc(-c2cn[nH]c2)c2cncn2c1	inactive

SMILES	Potency
CCOC(=O)c1ccc(NC(=O)N2Cc3[nH]cnc3C[C@H]2c2nc(-c3ccc(Cl)cc3)no2)cc1	inactive
CC(C)c1noc([C@H]2C[C@@H]3C(=O)NCCCCCCN(C(=O)Cc4cccnc4)[C@@H]3C2)n1	inactive
COc1cc(F)ccc1-c1ccc(COc2ccc3c(cnn3CCC(=O)O)c2)cc1	44.7 µM (active)
COc1ccc(CC(=O)NC[C@@H]2C=C(C)[C@H](Cc3nc4ccncc4[nH]3)C[C@H]2C(C)C)cc1	inactive
COC(=O)c1cccc2nc([C@H]3CCN(Cc4ccccc4)C3)oc12	inactive
Cc1ccc2cc(CN3CCN(CC(N)=O)CC3)c(-c3cccs3)nc2c1	12.6 µM (active)
Cc1nc(-c2ccccc2)n(CC(=O)NCc2ccc(F)cc2)c(=O)c1CCO	inactive
CN(C)Cc1nnc(C2CCCN(C(=O)C3(N)CCNCC3)C2)n1C (stereo unspecified)	inactive
NC(=O)c1cccc(-c2ncc3c(n2)OCCN(Cc2ccccc2)C3=O)c1	inactive
COc1ccccc1C(=O)NCc1ccnc2[nH]ccc12	inactive
CC(C)NC(=O)N1CCN2C(=O)N(Cc3ccc(F)cc3)C[C@H]2C1	inactive
COc1cccc(-c2nc3ccc(-c4ccc5c(c4)OCO5)cc3o2)c1OC	1.12 µM (active)
O=C(Nc1ccc([C@@H](O)[C@H]2COCC(=O)N2Cc2ccccc2F)cc1)c1ccccc1	inactive
O=C(NCc1ccccc1)C1CCN(C(=O)c2ncn3c2COC(c2ccccc2)C3)CC1 (stereo unspecified)	3.16 µM (active)
O=C(CCC1CCCC1)N1CCC2(CC1)CC(O)CCO2 (stereo unspecified)	inactive
Cc1cccc(-c2noc([C@@H]3Cc4nc[nH]c4CN3C(=O)Nc3ccccc3)n2)c1	50.1 µM (active)
O=[N+]([O-])c1ccccc1CN1C[C@H](O)C[C@H]1c1nc(-c2ccc(F)cc2)no1	50.1 µM (active)
COc1cccc(-c2ncc3c(n2)OCCN(Cc2ccc(F)cc2F)C3=O)c1OC	inactive
CC(=O)N1CCc2ccc(C(=O)N3CCCCCC3)cc21	inactive
O=C1NCCCCCCN(Cc2ccc3c(c2)CCO3)[C@H]2CCC[C@@H]12	inactive
COCCn1c(=O)n([C@H]2CCCN(C(=O)c3cc4ccccc4[nH]3)C2)c2ncccc21	inactive

SMILES	Potency
CCOc1ccc(C(=O)N2CCCN(C(=O)C3CC3)c3ccccc32)cc1	inactive
CN(C)Cc1cn2c(=O)n(C)cc(-c3cccc(OCc4ccccc4)c3)c2n1	inactive
CCN1C(=O)CCN(C(=O)CCc2ccc(OC)cc2)CC12CCOCC2	inactive
O=C(Cn1nc(-c2ccccc2)n(-c2ccccc2)c1=O)N1C[C@@H]2C[C@H]1CN2	inactive
Cc1nn(CCC#N)c(C)c1[C@@H]1C=C[C@@H](NS(=O)(=O)c2ccccc2)C1	inactive
CN1c2cc(C(=O)N3CCC(C(N)=O)CC3)ccc2C(=O)N2CCCCC21 (stereo unspecified)	inactive
O=[N+]([O-])c1cccc(-c2noc([C@@H]3C[C@@H](O)CN3Cc3cccc(OC(F)(F)F)c3)n2)c1	inactive
COc1ccc(C(=O)NCCC2CCN(C(=O)Nc3ccc(F)cc3F)CC2)cc1OC	inactive
COc1ccc(CC(=O)NC2CCCc3c2[nH]c2ccccc32)cc1 (stereo unspecified)	inactive
O=C1c2cnc(-c3ccc(Cl)cc3)nc2OCCN1Cc1ccccc1	inactive
COc1ccc(CN2C[C@H]3CN(Cc4ccc(NC(C)=O)cc4)CCN3C2=O)cc1	inactive
COc1ccc(C(=O)NCCC2CCN(C(=O)Nc3cc(F)ccc3F)CC2)cc1	25.1 µM (active)
COC(=O)[C@@H]1Cc2c([nH]c3ccccc23)[C@H]2C[C@@H](NCCN3CCOCC3)C[C@@H](c3ccccc3)N21	inactive
Clc1ccc2oc([C@H]3CCN(Cc4ccccc4)C3)nc2c1	20 µM (active)
Cc1ccc2nc(CO[C@H]3CN(C4CCOCC4)C[C@H]3F)[nH]c2c1	inactive
Cc1noc(CC2CCOC3(CCN(C(=O)c4ccc(C#N)cc4)CC3)C2)n1 (stereo unspecified)	inactive
CCCNC(=O)N(C1CCOCC1)C1CCN(C(=O)c2ccncc2)CC1	inactive
Cc1ccc(C(=O)N2CCC(CCC(=O)N3CCc4ccccc4C3)CC2)cc1	22.4 µM (active)
CN1CCN(C2CCOC3(CCN(C(=O)c4cccc5[nH]ccc45)CC3)C2)CC1 (stereo unspecified)	inactive
